Experimental findings from PubChem BioAssay (EPA / NIEHS) are described below.

What is called AC50 is the concentration giving half of the maximal activity seen.

Experiment [1] has as its system guinea pig Muscarinic, Peripheral (Mperiperal) Receptor, Non-selective Binding, gene 100379235. The experiment can be described thus: NVS_GPCR_gMPeripheral_NonSelective: NovaScreen (NVS) G Protein-Coupled Receptor Assay for guinea pig Muscarinic, Peripheral (Mperiperal) Receptor, Non-selective Binding (AID 2283250). In short, it runs like this:
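Guinea pig bladder membranes, radioligand binding read 1 h after dosing by filter scintillation counting; loss of signal vs DMSO. Primary duplicate screen at 25 uM, then concentration-response up to 50 uM.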

For experiment [2], the target named is human Serotonin, 5-Hydroxytryptamine Receptor 7 (5HT7), HTR7 (gene 3363) (UniProt P34969). The experiment can be described thus: NVS_GPCR_h5HT7: NovaScreen (NVS) G Protein-Coupled Receptor Assay for human Serotonin, 5-Hydroxytryptamine Receptor 7 (5HT7) (AID 2283255).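 Also: hits reduce specific radioligand binding relative to DMSO.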 The essentials: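 Radioligand displacement on membranes from CHO cells expressing human 5HT7, 1 h incubation, filter-based scintillation counting. Primary screen used a single 25 uM concentration in duplicate; actives were followed up in concentration series.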
Chain of human Serotonin, 5-Hydroxytryptamine Receptor 7 (5HT7), HTR7 (gene 3363) (P34969 whole entry, looked up): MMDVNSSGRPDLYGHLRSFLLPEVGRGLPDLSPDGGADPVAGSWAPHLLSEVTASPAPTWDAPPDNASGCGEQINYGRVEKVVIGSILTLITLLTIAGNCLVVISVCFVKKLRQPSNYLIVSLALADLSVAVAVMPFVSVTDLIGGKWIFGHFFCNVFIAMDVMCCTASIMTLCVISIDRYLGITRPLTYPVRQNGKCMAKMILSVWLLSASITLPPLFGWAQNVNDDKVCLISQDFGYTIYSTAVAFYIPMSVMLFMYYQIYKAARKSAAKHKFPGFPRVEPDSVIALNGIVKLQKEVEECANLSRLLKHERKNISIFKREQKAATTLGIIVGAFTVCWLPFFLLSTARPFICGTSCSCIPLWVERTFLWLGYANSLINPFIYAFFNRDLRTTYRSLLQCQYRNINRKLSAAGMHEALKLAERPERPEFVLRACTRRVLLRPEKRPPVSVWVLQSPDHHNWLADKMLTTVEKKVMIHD

In experiment [3] the target is guinea pig Opioid, Kappa 1 Receptor (OpiateK), OPRK1 (gene 100135587) (UniProt P41144). The experiment is described as follows: NVS_GPCR_gOpiateK: NovaScreen (NVS) G Protein-Coupled Receptor Assay for guinea pig Opioid, Kappa 1 Receptor (OpiateK) (AID 2283252).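 Also: active means reduced radioligand binding relative to DMSO.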 In short, it runs like this: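 Signal is scintillation counts of filter-trapped radioligand bound to guinea pig cerebellar membrane receptor, measured 2 hours post-dosing. Activity is loss of binding versus DMSO, first at 25 uM in duplicate, then as concentration series for actives.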
Chain of guinea pig Opioid, Kappa 1 Receptor (OpiateK), OPRK1 (gene 100135587) (P41144 whole entry, looked up): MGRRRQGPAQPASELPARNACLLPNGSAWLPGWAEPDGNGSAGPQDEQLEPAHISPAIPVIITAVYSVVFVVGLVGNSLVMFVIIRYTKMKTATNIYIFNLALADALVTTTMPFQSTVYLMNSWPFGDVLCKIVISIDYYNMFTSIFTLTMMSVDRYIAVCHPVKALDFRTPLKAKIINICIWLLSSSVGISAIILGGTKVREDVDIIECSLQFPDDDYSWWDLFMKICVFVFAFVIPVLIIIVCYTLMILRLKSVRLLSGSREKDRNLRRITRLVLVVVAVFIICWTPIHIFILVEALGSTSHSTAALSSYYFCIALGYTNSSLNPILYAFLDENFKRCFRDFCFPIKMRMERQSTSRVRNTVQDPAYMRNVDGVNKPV

The target in experiment [4] is human Dopamine Receptor D2 (DRD2), DRD2 (gene 1813) (UniProt P14416). The experiment can be described thus: NVS_GPCR_hDRD2s: NovaScreen (NVS) G Protein-Coupled Receptor Assay for human Dopamine Receptor D2 (DRD2) (AID 2283266). In short, it runs like this: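 Radioligand displacement used human DRD2 membranes extracted from CHO cells and was read by filter-based scintillation counting after 1.5 hours. Primary screening was in duplicate at 25 uM. Loss of signal versus DMSO was fitted, with concentration series in follow-up.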
Chain of human Dopamine Receptor D2 (DRD2), DRD2 (gene 1813) (P14416 whole entry, looked up): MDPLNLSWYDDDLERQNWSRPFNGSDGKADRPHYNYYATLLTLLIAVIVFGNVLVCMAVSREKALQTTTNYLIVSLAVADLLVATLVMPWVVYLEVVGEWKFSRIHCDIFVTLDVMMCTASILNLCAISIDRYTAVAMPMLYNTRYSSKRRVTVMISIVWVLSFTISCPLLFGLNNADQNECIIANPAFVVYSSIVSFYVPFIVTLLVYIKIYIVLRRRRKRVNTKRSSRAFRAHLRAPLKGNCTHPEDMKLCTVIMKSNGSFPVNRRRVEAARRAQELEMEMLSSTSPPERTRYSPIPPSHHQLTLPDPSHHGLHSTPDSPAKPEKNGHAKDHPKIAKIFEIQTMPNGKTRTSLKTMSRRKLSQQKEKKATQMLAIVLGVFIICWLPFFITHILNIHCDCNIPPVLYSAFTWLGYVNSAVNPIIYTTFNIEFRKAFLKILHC

In experiment [5] the target is human Dopamine Receptor D4.4 (DRD4.4), DRD4 (gene 1815) (UniProt P21917). The experiment can be described thus: NVS_GPCR_hDRD4.4: NovaScreen (NVS) G Protein-Coupled Receptor Assay for human Dopamine Receptor D4.4 (DRD4.4) (AID 2283264). The essentials:
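Radioligand displacement on human DRD4.4 from CHO-derived membranes, 1 hour incubation, bound counts read by filtration and scintillation. Primary screen in duplicate at 25 uM; actives followed up in concentration series.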

Experiment [6] addresses human Serotonin, 5-Hydroxytryptamine Receptor 2A (5HT2A), HTR2A (gene 3356) (UniProt P28223). The experiment is described as follows: NVS_GPCR_h5HT2A: NovaScreen (NVS) G Protein-Coupled Receptor Assay for human Serotonin, 5-Hydroxytryptamine Receptor 2A (5HT2A) (AID 2283249). In short, it runs like this: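 Human cortex membranes, cell-free radioligand binding; filter-based scintillation read 1.5 h after dosing. Duplicate screen at 25 uM first; displacement of specific binding (loss of signal) versus DMSO.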

Experiment [7] addresses human Serotonin, 5-Hydroxytryptamine Receptor 6 (5HT6), HTR6 (gene 3362) (UniProt P50406). The experiment is described as follows: NVS_GPCR_h5HT6: NovaScreen (NVS) G Protein-Coupled Receptor Assay for human Serotonin, 5-Hydroxytryptamine Receptor 6 (5HT6) (AID 2283253). In short, it runs like this: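 Radioligand binding to 5HT6 in HEK293-derived membranes, cell-free, 1 h after dosing; bound ligand measured by filter-based scintillation counting. Primary screen in duplicate at 25 uM; actives retested in concentration series.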

The target of experiment [8] is human Adenosine A1 Receptor (AdoRA1), ADORA1 (gene 134) (UniProt P30542). The experiment can be described thus: NVS_GPCR_hAdoRA1: NovaScreen (NVS) G Protein-Coupled Receptor Assay for human Adenosine A1 Receptor (AdoRA1) (AID 2283254). The essentials: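 Hum. cortical membranes + radioligand, cmpd 1 h; filtration, scintillation count. Readout = decrease vs DMSO. Primary 25 uM dup; hits → conc. series.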
Chain of human Adenosine A1 Receptor (AdoRA1), ADORA1 (gene 134) (P30542 whole entry, looked up): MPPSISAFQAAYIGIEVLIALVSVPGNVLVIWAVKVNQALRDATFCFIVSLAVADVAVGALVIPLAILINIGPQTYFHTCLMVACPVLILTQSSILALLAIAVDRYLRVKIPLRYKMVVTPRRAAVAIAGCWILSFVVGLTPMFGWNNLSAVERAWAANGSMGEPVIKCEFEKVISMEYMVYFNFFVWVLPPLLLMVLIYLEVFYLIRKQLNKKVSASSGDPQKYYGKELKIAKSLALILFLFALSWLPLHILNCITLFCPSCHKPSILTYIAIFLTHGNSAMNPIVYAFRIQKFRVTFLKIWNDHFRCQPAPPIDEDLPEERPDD

For experiment [9], the target named is human Adrenergic, Alpha 2A Receptor (Adra2A), ADRA2A (gene 150) (UniProt P08913). The experiment can be described thus: NVS_GPCR_hAdra2A: NovaScreen (NVS) G Protein-Coupled Receptor Assay for human Adrenergic, Alpha 2A Receptor (Adra2A) (AID 2283257). In short, it runs like this:
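Radioligand filter-binding was run on HT29-derived membranes, cell-free, read by scintillation counting 1 h after dosing. Primary screening was in duplicate at 25 uM, with concentration series in follow-up. Loss of signal versus DMSO indicates displacement.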

Experiment [10] concerns the target human Adrenergic, Alpha 2c Receptor (Adra2C), ADRA2C (gene 152) (UniProt P18825). The experiment is described as follows: NVS_GPCR_hAdra2C: NovaScreen (NVS) G Protein-Coupled Receptor Assay for human Adrenergic, Alpha 2c Receptor (Adra2C) (AID 2283259). In short, it runs like this: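 Radioligand binding on Sf9-expressed receptor membranes, 1 h after chemical dosing, filter-based scintillation read-out. Loss of binding fitted positively versus DMSO; primary duplicate screen at 25 uM, actives retested in concentration series.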

In experiment [11] the target is Beta-2 adrenergic receptor (Homo sapiens) (UniProt P07550). The experiment is described as follows: NVS_GPCR_hAdrb2: NovaScreen (NVS) G Protein-Coupled Receptor Assay for human Adrenergic, Beta 2 Receptor (Adrb2) (AID 2283261). The essentials: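 Filter-based radioligand binding using receptor prepared from CHO cells, 1 h incubation, scintillation counting. Primary screen in duplicate at 25 uM, actives retested in concentration series; loss of binding relative to DMSO.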
Chain of Beta-2 adrenergic receptor (Homo sapiens) (P07550 whole entry, looked up): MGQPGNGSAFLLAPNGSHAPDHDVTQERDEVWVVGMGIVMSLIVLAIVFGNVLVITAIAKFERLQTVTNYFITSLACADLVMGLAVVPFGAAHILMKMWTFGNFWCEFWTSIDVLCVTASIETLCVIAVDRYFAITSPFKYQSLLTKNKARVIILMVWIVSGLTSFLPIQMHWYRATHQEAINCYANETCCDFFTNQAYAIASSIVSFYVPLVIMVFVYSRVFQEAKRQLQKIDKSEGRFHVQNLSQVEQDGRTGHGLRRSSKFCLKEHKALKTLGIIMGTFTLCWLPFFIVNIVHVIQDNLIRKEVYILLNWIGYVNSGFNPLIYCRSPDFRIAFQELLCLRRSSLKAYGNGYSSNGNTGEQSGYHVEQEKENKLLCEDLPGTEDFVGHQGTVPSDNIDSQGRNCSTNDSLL

The target of experiment [12] is human Adrenergic, Beta 3 Receptor (Adrb3), ADRB3 (gene 155) (UniProt P13945). The experiment is described as follows: NVS_GPCR_hAdrb3: NovaScreen (NVS) G Protein-Coupled Receptor Assay for human Adrenergic, Beta 3 Receptor (Adrb3) (AID 2283262). In short, it runs like this: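 Membranes from SK-N-MC cells pretreated with isoproterenol and 8-bromo-cAMP were used in a radioligand competitive displacement binding assay. Binding was read by filter-based scintillation counting 1 hour after dosing. Primary screening was in duplicate at 25 uM, with concentration series in follow-up.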

The target of experiment [13] is human Serotonin, 5-Hydroxytryptamine Receptor 5A (5HT5A), HTR5A (gene 3361) (UniProt P47898). The experiment can be described thus: NVS_GPCR_h5HT5A: NovaScreen (NVS) G Protein-Coupled Receptor Assay for human Serotonin, 5-Hydroxytryptamine Receptor 5A (5HT5A) (AID 2283251). In short, it runs like this: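 Cell-free radioligand displacement binding on HEK293-derived membrane protein, 1 h incubation, filter-based scintillation counting. Primary screen in duplicate at 25 uM, actives followed in concentration series; loss of signal fitted versus DMSO.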
Chain of human Serotonin, 5-Hydroxytryptamine Receptor 5A (5HT5A), HTR5A (gene 3361) (P47898 whole entry, looked up): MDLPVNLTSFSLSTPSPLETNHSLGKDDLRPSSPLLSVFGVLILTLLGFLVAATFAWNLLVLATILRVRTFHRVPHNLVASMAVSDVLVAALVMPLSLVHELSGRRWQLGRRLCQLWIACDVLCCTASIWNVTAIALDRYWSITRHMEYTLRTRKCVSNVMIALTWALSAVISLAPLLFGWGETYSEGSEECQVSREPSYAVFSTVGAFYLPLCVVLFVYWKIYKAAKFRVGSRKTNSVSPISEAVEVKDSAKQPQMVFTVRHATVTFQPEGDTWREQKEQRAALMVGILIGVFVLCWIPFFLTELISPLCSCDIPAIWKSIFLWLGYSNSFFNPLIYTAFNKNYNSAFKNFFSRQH

The target of experiment [14] is human Adrenergic, Beta 1 Receptor (Adrb1), ADRB1 (gene 153) (UniProt P08588). The experiment is described as follows: NVS_GPCR_hAdrb1: NovaScreen (NVS) G Protein-Coupled Receptor Assay for human Adrenergic, Beta 1 Receptor (Adrb1) (AID 2283258). The essentials:
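Cell-free radioligand displacement on receptor from human neuroepithelioma cells; 2 h after dosing, filter-based scintillation counting. Primary screen in duplicate at 25 uM, actives retested in concentration series; loss of signal vs DMSO baseline.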

In experiment [15] the test system is bovine Histamine 1 Receptor (H1), gene 281231. The experiment can be described thus: NVS_GPCR_bH1: NovaScreen (NVS) G Protein-Coupled Receptor Assay for bovine Histamine 1 Receptor (H1) (AID 2283246). In short, it runs like this: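 Radioligand displacement on bovine cerebellar membranes, 1 h after dosing, filter-based scintillation read-out; loss of signal vs DMSO. Duplicate single-concentration screen at 25 uM, then concentration-response up to 50 uM for hits.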

Inconclusive results are not listed. Activity calls are given as the source filed them. The calls were made as follows: active = hit-call score of the fitted dose curve at least 0.9, where 1 is the maximum; inconclusive = response in the unintended direction; inactive = score below 0.9.

Chain of human Adrenergic, Alpha 2c Receptor (Adra2C), ADRA2C (gene 152) (P18825 whole entry, looked up): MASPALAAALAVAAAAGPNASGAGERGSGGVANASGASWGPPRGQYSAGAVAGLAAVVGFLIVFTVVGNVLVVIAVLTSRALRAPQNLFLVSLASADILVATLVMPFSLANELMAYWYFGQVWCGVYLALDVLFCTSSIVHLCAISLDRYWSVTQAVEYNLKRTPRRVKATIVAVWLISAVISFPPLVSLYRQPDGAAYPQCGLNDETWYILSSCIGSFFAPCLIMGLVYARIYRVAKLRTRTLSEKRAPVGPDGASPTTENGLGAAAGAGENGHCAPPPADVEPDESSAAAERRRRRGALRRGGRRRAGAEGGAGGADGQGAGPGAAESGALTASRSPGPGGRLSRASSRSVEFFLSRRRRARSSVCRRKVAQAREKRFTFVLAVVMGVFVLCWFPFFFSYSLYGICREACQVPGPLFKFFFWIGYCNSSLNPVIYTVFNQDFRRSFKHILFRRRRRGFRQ
Chain of human Serotonin, 5-Hydroxytryptamine Receptor 6 (5HT6), HTR6 (gene 3362) (P50406 whole entry, looked up): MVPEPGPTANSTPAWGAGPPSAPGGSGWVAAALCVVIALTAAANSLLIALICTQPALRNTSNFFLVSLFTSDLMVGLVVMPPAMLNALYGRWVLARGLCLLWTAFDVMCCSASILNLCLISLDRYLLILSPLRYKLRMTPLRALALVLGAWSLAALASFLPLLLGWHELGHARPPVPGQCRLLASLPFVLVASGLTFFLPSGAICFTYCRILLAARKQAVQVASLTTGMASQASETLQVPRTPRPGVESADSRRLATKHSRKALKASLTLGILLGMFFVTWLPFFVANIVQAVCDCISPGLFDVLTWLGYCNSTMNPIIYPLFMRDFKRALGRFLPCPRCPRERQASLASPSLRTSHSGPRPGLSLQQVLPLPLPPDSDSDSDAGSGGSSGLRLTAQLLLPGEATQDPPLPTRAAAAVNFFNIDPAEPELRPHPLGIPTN
Chain of human Dopamine Receptor D4.4 (DRD4.4), DRD4 (gene 1815) (P21917 whole entry, looked up): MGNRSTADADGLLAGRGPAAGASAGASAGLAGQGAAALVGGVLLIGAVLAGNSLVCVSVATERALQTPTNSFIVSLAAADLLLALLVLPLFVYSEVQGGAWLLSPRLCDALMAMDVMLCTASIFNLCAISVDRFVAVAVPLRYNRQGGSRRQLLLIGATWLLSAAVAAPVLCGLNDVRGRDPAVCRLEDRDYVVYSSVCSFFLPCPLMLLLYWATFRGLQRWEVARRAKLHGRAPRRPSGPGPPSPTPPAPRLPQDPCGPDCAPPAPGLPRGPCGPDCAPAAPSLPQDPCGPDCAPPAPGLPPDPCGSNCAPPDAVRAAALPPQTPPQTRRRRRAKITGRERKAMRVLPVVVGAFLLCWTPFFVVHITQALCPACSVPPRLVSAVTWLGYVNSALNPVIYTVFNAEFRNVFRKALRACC
Chain of human Adrenergic, Alpha 2A Receptor (Adra2A), ADRA2A (gene 150) (P08913 whole entry, looked up): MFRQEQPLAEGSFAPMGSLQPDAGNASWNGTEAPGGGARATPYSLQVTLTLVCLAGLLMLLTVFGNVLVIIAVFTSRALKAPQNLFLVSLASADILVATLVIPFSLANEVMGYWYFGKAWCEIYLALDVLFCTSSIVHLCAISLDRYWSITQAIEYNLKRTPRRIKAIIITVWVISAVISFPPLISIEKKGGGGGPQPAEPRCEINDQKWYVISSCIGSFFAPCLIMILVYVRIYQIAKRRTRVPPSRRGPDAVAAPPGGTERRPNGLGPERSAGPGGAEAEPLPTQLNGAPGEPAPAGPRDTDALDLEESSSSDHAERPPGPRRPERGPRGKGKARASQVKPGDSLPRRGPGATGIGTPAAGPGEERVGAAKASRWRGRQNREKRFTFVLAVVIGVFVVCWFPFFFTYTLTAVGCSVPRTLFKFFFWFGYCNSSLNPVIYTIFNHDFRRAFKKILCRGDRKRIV
Chain of human Adrenergic, Beta 1 Receptor (Adrb1), ADRB1 (gene 153) (P08588 whole entry, looked up): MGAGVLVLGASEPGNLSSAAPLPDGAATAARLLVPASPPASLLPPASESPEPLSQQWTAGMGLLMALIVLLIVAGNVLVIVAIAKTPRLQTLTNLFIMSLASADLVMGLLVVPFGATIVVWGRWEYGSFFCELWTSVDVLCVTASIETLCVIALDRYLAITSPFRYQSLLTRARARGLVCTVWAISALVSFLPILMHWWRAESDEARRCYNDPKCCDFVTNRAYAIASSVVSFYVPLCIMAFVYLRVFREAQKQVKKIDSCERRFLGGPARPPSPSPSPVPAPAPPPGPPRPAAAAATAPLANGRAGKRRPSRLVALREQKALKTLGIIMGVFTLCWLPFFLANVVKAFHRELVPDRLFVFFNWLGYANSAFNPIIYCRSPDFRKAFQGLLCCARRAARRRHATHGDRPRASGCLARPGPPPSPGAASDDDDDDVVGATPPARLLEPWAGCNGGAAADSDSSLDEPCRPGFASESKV

In the case of `COc1ccc(S(=O)(=O)N2C(=O)[C@@](c3ccccc3OC)(N3C[C@H](O)C[C@H]3C(=O)N(C)C)c3cc(Cl)ccc32)c(OC)c1`, the concentration at half-maximal activity (AC50) in experiment [1] is 13.8 µM (active).

Consider `CC(C)c1ccc(C(=O)N=C(N)N)cc1S(C)(=O)=O`, for which, in experiment [2], the AC50 was 8.17 µM (active).

`Cc1nc(-c2ccc3c(c2)CCN(CCC2CCC(NC(=O)/C=C/c4ccc(F)cc4)CC2)CC3)no1` (stereo not drawn): the concentration at half-maximal activity (AC50) was 0.483 µM (active) in experiment [1] and 0.262 µM (active) in experiment [3]. The molecule was classed as inactive in experiment [4].

Consider `CCc1c(C(=O)NN2CCCCC2)nn(-c2ccc(Cl)cc2Cl)c1-c1ccc(Br)cc1`, for which the AC50 in experiment [3] is 9.97 µM (active). For the same molecule, the molecule was called inactive in experiment [5].

With `Oc1ccc2c(c1)OC[C@@H](N1CCC(O)(c3ccc(F)cc3)CC1)[C@H]2O`, the molecule was called inactive in experiment [6], in experiment [7], in experiment [8], in experiment [9], in experiment [10] and in [11]. Besides, the result in [12] and in experiment [4] was inactive.

Take `CN1CCN(Cc2cc(-c3ccc4[nH]c(=O)oc4c3)co2)[C@@H](c2ccc(F)cc2)C1`: the molecule was called inactive in [1], in experiment [3] and in [4]. Besides, the concentration at half-maximal activity (AC50) in experiment [13] is 9.14 µM (active); in experiment [7], 2.5 µM (active); in [2] it was 15.6 µM (active); in experiment [14], 22 µM (active); in experiment [10] it was 10.5 µM (active); in [5], 14.2 µM (active).

For `COc1ccc2c(c1)c(CC(=O)O)c(C)n2C(=O)c1ccc(Cl)cc1`, the outcome in experiment [1] was inactive.

In the case of `CC1(C)CC(N=C=O)CC(C)(CN=C=O)C1` (stereo not drawn), the call in experiment [10] was inactive.

Regarding `Nc1ccc2c(c1)C(=O)c1ccccc1C2=O`, in [15], the result was inactive. Besides, in [8], the AC50 is 6.52 µM (active).
